ALR inh: human ALR oxidase inhibition via reduced H2O2; P55789; hit rate 3.8% among 290,000; inhibition, % (test concentration not listed); purified ALR, DTT oxidation, H2O2 HRP-luminol luminescence; AID 485317;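 active = mean replicate inhibition above about 79%, with every replicate also reaching it, limit read from the data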
Target sequence (P55789 whole entry, looked up): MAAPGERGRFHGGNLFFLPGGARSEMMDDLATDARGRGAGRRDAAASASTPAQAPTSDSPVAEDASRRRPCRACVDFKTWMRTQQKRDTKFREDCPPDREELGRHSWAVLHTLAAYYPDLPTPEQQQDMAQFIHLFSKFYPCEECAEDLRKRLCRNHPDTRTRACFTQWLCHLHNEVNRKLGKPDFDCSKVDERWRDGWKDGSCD
HDAC3 inhib: blocks human histone deacetylase 3; O15379; recombinant HDAC3, fluorogenic peptide/trypsin coupled, fluorescence; inhibition, % at 8.3 µM; hit rate 0.15% among 320,000; in the data active = inhibition above about 26%, passing the limit was not always enough
GC-B act: GC-B (human) receptor activation; HEK293-GC-B cells, CNP EC30, cGMP TR-FRET; 0% at EC30 CNP, 100% saturating CNP; hit rate 0.11% among 370,000; AID 1920062; activation, % at 10 µM;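 active = activation at 10 µM reaching about 35% in either raw or pattern-adjusted values, limit read from the data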
GC-A act: GC-A (human) enzyme activation | activation, % at 10 µM | HEK293 GC-A cells, cGMP TR-FRET, EC30 ANP; 0% at EC30 ANP, 100% saturating ANP | hit rate 0.14% among 370,000; in the data active = activation above about 40%
* = called active by the depositor. This excerpt belongs to a sample that is enriched for hits.

How did Cc1cc(=O)[nH]c(SCc2cccc3ccccc23)n1 do in these assays?
ALR inh: 98*; HDAC3 inhib: 6; GC-B act: -1; GC-A act: -1

What do the screens show for `Cc1ccsc1/C=C1\SC(N)=NC1=O`?
ALR inh: -9; HDAC3 inhib: 9; GC-B act: -7; GC-A act: 10

Results for O=C1C2C(C(=O)N1/N=C/c1ccc([N+](=O)[O-])o1)C1C=CC2C12CC2 (stereo not given) ?
HDAC3 inhib: 4; GC-B act: 2; GC-A act: 1

Results for Cc1ccccc1NC(NC(=O)c1cccnc1)C(Cl)(Cl)Cl (stereo not given) ?
ALR inh: -3; HDAC3 inhib: 10; GC-B act: -9; GC-A act: -11

How did Cc1cc(C)nc(N2CCN(c3nc(-c4ccccc4)nc4c3oc3ccccc34)CC2)n1 do in these assays?
GC-B act: 2; GC-A act: 0

How did O=[N+]([O-])c1ccc(Cl)c(S(=O)(=O)/N=C(/c2ccccc2)N2CCOCC2)c1 do in these assays?
ALR inh: -13; HDAC3 inhib: 0; GC-B act: 3; GC-A act: 1

How did O=S(=O)(CC1NCCc2ccccc21)NCCc1ccccc1 (stereo not given) do in these assays?
GC-B act: 0; GC-A act: 1

Results for CC(=O)OCCCNc1cc(SCc2ccco2)c2nonc2c1[N+](=O)[O-] ?
ALR inh: 90*; HDAC3 inhib: 2; GC-B act: -1; GC-A act: 2

What do the screens show for `Cc1ccn2cc(C(=O)N3CCCC(Nc4ccc(F)cc4)C3)nc2c1` (stereo not given)?
ALR inh: 66; HDAC3 inhib: -4; GC-B act: 1; GC-A act: 4

Results for CCOC(=O)/C(=N/Nc1ccc(OC)cc1)N1CCCc2ccccc21 ?
HDAC3 inhib: 1; GC-B act: -2; GC-A act: 0

How did Cc1nc(C(F)(F)F)c(C(=O)O)cc1-c1nc(-c2ccccc2)cs1 do in these assays?
ALR inh: 95*; HDAC3 inhib: 3; GC-B act: 7; GC-A act: 2

How did O=c1c2oc3nc4c(cc3c2ncn1CCCc1ccccc1)CCCC4 do in these assays?
ALR inh: -3; HDAC3 inhib: -1; GC-B act: 0; GC-A act: -2

How did COc1ccccc1OCC(=O)Nn1c(=S)[nH]c2ncccc2c1=O do in these assays?
ALR inh: 91*; HDAC3 inhib: 8; GC-B act: 0; GC-A act: -1

How did Cc1occc1-c1nnc(SCC(=O)c2cc3ccccc3oc2=O)o1 do in these assays?
ALR inh: 98*; HDAC3 inhib: -1; GC-B act: -3; GC-A act: -4

Results for CCOc1cc(C2C3=C(CC(C)(C)CC3=O)Nc3n[nH]c(C)c32)ccc1O (stereo not given) ?
ALR inh: 57; HDAC3 inhib: 5; GC-B act: 6; GC-A act: 1

What do the screens show for `C[n+]1c2n(c3ccccc31)N=C(c1ccc(-c3ccccc3)cc1)CS2`?
ALR inh: 99*; GC-B act: 0; GC-A act: 7

Results for O=C1c2ccccc2C(=O)N1Cc1ccc2c(c1)OCO2 ?
HDAC3 inhib: 2; GC-B act: 11; GC-A act: 0

Results for COc1ccc([C@@H]2[C@@H](C(=O)C(C)(C)C)N3N=Cc4ccccc4[C@@H]3C23C(=O)OC(C)(C)OC3=O)cc1OC ?
ALR inh: 8; HDAC3 inhib: 1; GC-B act: 2; GC-A act: 1

How did O=C(OCc1ccccc1)N(CCCCN(CCCNCc1ccccc1)C(=O)OCc1ccccc1)CCCNCc1ccccc1 do in these assays?
GC-B act: -17; GC-A act: -23

Results for NC(Cc1ccc(F)cc1)c1csc(Nc2nccc(C(F)(F)F)n2)n1 (stereo not given) ?
GC-B act: -2; GC-A act: -4

Results for O=C(COc1cccc(C(F)(F)F)c1)N1CCN(c2ccccc2O)CC1 ?
ALR inh: 98*; HDAC3 inhib: 7; GC-B act: -2; GC-A act: 0

Results for O=C1NC(Cc2ccc(O)cc2)c2nc3ccc(F)cc3c(=O)n2-c2cc(Cl)ccc21 (stereo not given) ?
GC-B act: 9; GC-A act: -7

Results for O=C(O)c1ccccc1C(=O)N1N=C2/C(=C/c3cccc([N+](=O)[O-])c3)CCCC2C1c1cccc([N+](=O)[O-])c1 (stereo not given) ?
ALR inh: 79*; HDAC3 inhib: 3; GC-B act: 2; GC-A act: -7

What do the screens show for `NS(=O)(=O)c1ccc(NC(=S)NNC(=O)c2ccc(Br)o2)cc1`?
ALR inh: 95*; HDAC3 inhib: -10; GC-B act: 1; GC-A act: 0

Results for COc1ccc(NC(=O)CSc2nc3c(c(=O)n2C)SCC3)cc1OC ?
ALR inh: 99*; HDAC3 inhib: 1; GC-B act: -4; GC-A act: 0

How did C[C@H](CO)N1C[C@H](C)[C@@H](CN(C)S(=O)(=O)c2ccccc2)OCCCC[C@H](C)Oc2ccc(NC(=O)CCC(F)(F)F)cc2C1=O do in these assays?
GC-B act: 5; GC-A act: -1

What do the screens show for `CCN(Cc1ccc(OC)c(F)c1)C(C)C(=O)Nc1ccc(S(=O)(=O)N2CCCC2)cc1` (stereo not given)?
ALR inh: -2; HDAC3 inhib: 9; GC-B act: 4; GC-A act: 2

Results for Cc1ccc(-c2ccc(=O)n(Cc3cccc(Br)c3)n2)cc1 ?
ALR inh: 4; HDAC3 inhib: -2; GC-B act: -4; GC-A act: 8

Results for Cc1cc2n(n1)C(c1ccccc1Cl)Nc1ccccc1-2 (stereo not given) ?
ALR inh: 98*; HDAC3 inhib: -1; GC-B act: 8; GC-A act: 7

Results for CCOC(=S)SCC(=O)Nc1nc(-c2ccc(Br)cc2)cs1 ?
ALR inh: 99*; HDAC3 inhib: 4; GC-B act: -4; GC-A act: 13

How did Cc1ccc2nc(SCC(=O)Nc3ccc(F)c([N+](=O)[O-])c3)[nH]c2c1 do in these assays?
HDAC3 inhib: 7; GC-B act: -6; GC-A act: 0

How did N#Cc1c(N)sc2c1CCCCCC2 do in these assays?
ALR inh: 99*; HDAC3 inhib: 3; GC-B act: 1; GC-A act: 4

Results for Cc1[nH]nc(-c2ccc(O)cc2O)c1Oc1ccccc1 ?
ALR inh: 98*; HDAC3 inhib: 6

What do the screens show for `COc1cccc(-c2nc(CS(=O)(=O)CC(=O)NCCC(C)C)c(C)o2)c1`?
ALR inh: 25; HDAC3 inhib: 1; GC-B act: -5; GC-A act: -12

Results for C/C(=N/Nc1ncc(Br)cn1)c1ccc(Br)cc1 ?
ALR inh: 1; HDAC3 inhib: -2; GC-B act: -8; GC-A act: -1

How did CC(C)C[C@H](N)c1nnc(S(=O)(=O)Cc2ccc(F)cc2)o1 do in these assays?
ALR inh: 98*; HDAC3 inhib: -4

Results for CCCN1C(=O)c2cc(C(=O)O)ccc2C1O (stereo not given) ?
ALR inh: -17; HDAC3 inhib: 3; GC-B act: 0; GC-A act: 1

Screens deposited in PubChem BioAssay by several laboratories.
